Sampled rows, rich in hits. Any-hit rate of the full collection: about 10%.
GPT2 inhibitor – Primary qHTS assay for inhibitors of Glutamate pyruvate transaminase 2 (GPT2) | Recombinant GPT2, coupled pyruvate oxidase/HRP Amplex Red fluorescence | Potency, µM (titrated, usually from 57.7 µM), for the others: top-dose activity change, negative = inhibition, usual class: inhibitors | AID 1671188, 2021 | 0.25% of 100,000 active; also: % is scaled to controls: 0 for no effect and ±100 for the full control effect; nearly all actives have a fitted effect of over 60% in size
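Inhibition is scored from Amplex Red fluorescence generated when pyruvate oxidase and HRP act on pyruvate released by GPT2. Reactions contain 10ng/uL enzyme, 250uM a-KG and 2mM L-alanine and run 30 min at room temperature.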
Luciferase inh – Firefly luciferase inhibition profiling of diverse chemical library using quantitative high-throughput screening; purified P. pyralis luciferase, luminescence, biochemical; Potency, µM (series often up to 115 µM), actives largely listed as inhibitors; 2.5% of 76,000 active; AID 1347043, 2019; Luciferin 4-monooxygenase (Photinus pyralis), P08659; also: % is scaled to controls: 0 for no effect and ±100 for the full control effect; nearly all actives have a fitted effect of over 65% in size
Target sequence (P08659 whole entry, looked up): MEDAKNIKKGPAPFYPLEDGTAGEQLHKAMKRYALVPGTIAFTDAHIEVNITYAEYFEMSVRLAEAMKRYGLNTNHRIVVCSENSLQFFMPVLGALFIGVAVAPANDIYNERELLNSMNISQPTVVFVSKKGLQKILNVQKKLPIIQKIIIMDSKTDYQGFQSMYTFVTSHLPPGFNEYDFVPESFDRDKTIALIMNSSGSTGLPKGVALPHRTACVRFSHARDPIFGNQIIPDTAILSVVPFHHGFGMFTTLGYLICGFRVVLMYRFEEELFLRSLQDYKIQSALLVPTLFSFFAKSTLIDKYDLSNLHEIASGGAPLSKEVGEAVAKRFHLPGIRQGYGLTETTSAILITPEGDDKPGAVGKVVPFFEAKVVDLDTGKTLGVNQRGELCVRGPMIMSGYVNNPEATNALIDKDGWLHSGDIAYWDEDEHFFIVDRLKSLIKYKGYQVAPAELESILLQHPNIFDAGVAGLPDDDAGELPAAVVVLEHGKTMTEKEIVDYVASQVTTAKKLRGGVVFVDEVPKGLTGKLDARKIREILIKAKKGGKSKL
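Biochemical qHTS: compound (6-point titration) added to 10uM D-luciferin plus 10uM ATP in Tris acetate pH 7.5 buffer with Mg, Tween-20 and BSA, then purified enzyme at 10nM; light output imaged.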
NPR1 antag – Natriuretic polypeptide receptor (hNpr1) antagonism - Primary qHTS; Atrial natriuretic peptide receptor 1 (Homo sapiens), P16066; HEK293 hNpr1 GloSensor cGMP, ANP-stimulated luminescence; Potency, µM (series often up to 46.3 µM), without a hit: top-dose activity change, negative = inhibition, most hits filed as inhibitors; 1.6% of 76,000 active; AID 1347048, 2019; calls by dose curve; also: % is scaled to controls: 0 for no effect and ±100 for the full control effect; nearly all actives have a fitted effect of over 60% in size
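HEK293 cells stably expressing human Npr1 and cGMP GloSensor pGS-40F, loaded 2 h with 2% GloSensor reagent, given compound 30 min at room temperature. Luminescence read before and 20 min after 0.1 nM hNppA.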
3T3 cytotox – Cytotoxic Profiling in NIH 3T3 Cell Line of Diverse Libraries Using Quantitative High-Throughput Screening | 4.3% of 94,000 active | NIH 3T3 viability, CellTiter-Glo ATP luminescence, 48-72 h | AID 1345082, 2018 | Potency, µM (doses to about 96.7 µM), without a hit: at the highest dose activity change, negative = cytotoxicity, usual class: inhibitors; also: % is scaled to controls: 0 for no effect and ±100 for the full control effect; nearly all actives have a fitted effect of over 55% in size
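Mouse fibroblast NIH 3T3 cells, 400 per well, received compound via pintool and were incubated for 48 or 72 hr prior to CellTiter-Glo ATP luminescence measurement.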
HEK293 tox – Cytotoxic Profiling in HEK 293 Cell Line of Diverse Libraries Using Quantitative High-Throughput Screening; HEK 293 viability, ATP luminescence (CellTiter-Glo), 48-72 h; Potency, µM (highest dose often 115 µM), for inactives: top-dose activity change, negative = cytotoxicity, usual class: inhibitors; 6.6% of 94,000 active; also: % is scaled to controls: 0 for no effect and ±100 for the full control effect; nearly all actives have a fitted effect of over 60% in size
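Luminescence from cellular ATP, measured with CellTiter-Glo, indicates HEK 293 viability. Cells plated at 250 cells/well are treated with compound for 48 or 72 hr at 37 degree Celsius before reagent addition.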
Npr1 antag conf – Natriuretic polypeptide receptor (hNpr1) antagonism - Confirmation; shares compounds with NPR1 antag; HEK293 hNpr1 cGMP GloSensor luminescence, ANP-stimulated; Potency, µM (doses to about 57.6 µM), for the others: at the highest dose activity change, negative = inhibition, actives largely listed as inhibitors; 76% of 1,400 active; AID 1347044, 2019; calls by dose curve; also: nearly all actives have a fitted effect of over 70% in size
NPR2 antag – Natriuretic polypeptide receptor (hNpr2) antagonism - Subtype selectivity assay; shares compounds with NPR1 antag; HEK293 hNpr2 GloSensor cGMP luminescence, CNP-stimulated; Potency, µM (highest dose often 57.6 µM), for inactives: top-dose activity change, negative = inhibition, hits mostly inhibitors; 67% of 1,400 active; AID 1347046, 2019; calls by dose curve; also: nearly all actives have a fitted effect of over 70% in size
FLuc inh counter – Natriuretic polypeptide receptor (hNpr1) antagonism - Confirmation firefly luciferase (FLuc) inhibition counterscreen; shares compounds with NPR1 antag; purified FLuc enzyme, luminescence, Km substrate; Potency, µM (doses to about 57.6 µM), for inactives: at the top dose activity change, negative = inhibition, usual class: inhibitors; 0.7% of 1,400 active; AID 1347047, 2019; also: 0% is about no effect
GloSensor cGMP – Natriuretic polypeptide receptor (hNpr1) antagonism - Counterscreen GloSensor control cell line | shares compounds with NPR1 antag | 69% of 1,400 active | Potency, µM (titrated, usually from 57.6 µM), without a hit: at the highest dose activity change, negative = inhibition, actives largely listed as inhibitors | HEK293 GloSensor cGMP, SNP-stimulated, luminescence; calls by dose curve; also: % is scaled to controls: 0 for no effect and ±100 for the full control effect; nearly all actives have a fitted effect of over 70% in size
* marks the source's active call; other numbers are inactive results. Unless noted, calls follow the shape of the dose curve; as a rule, active = well fitted curve in the direction sought with a large enough effect; inconclusive = small, poorly fitted or top-dose-only effect, or another doubt; inactive = no such curve, though single readings can be large; an effect the other way counts as inactive or inconclusive. Potency is read from the fitted curve at half-maximal effect.

What do the screens show for `O=[S+]([O-])(CCC(F)(F)F)N1CCC2(CC1)CC(c1cccc(C(F)(F)F)c1)=NO2`?
3T3 cytotox: -20%; HEK293 tox: -23%

Results for COc1ccccc1CC(=O)N1CCN(C(=O)c2nnn3c2COC(c2ccc(Cl)cc2)C3)CC1 (configuration not stated) ?
GPT2 inhibitor: inactive; Luciferase inh: inactive; NPR1 antag: 10µM*; 3T3 cytotox: inconclusive; HEK293 tox: inconclusive; Npr1 antag conf: 12µM*; NPR2 antag: 15µM*; FLuc inh counter: 1%; GloSensor cGMP: 11µM*

How did O=S(=O)(c1ccc2c(c1)CCCC2)N1CCCC(Cn2cnc3cccnc32)C1 (configuration not stated) do in these assays?
GPT2 inhibitor: inactive; Luciferase inh: inactive; NPR1 antag: inconclusive; 3T3 cytotox: inconclusive; HEK293 tox: inconclusive; Npr1 antag conf: 24µM*; NPR2 antag: 19µM*; FLuc inh counter: -2%; GloSensor cGMP: 24µM*

Results for O=C(N[C@@H]1CN(Cc2c[nH]c3ccccc23)C[C@H]1CO)c1ccccc1 ?
GPT2 inhibitor: inactive; Luciferase inh: inactive; NPR1 antag: 4%; 3T3 cytotox: -9%; HEK293 tox: inconclusive

Results for CCCc1nc(C(=O)N2CCC3(CCc4ccccc43)CC2)cs1 ?
GPT2 inhibitor: -11%; Luciferase inh: inactive; NPR1 antag: 3%; 3T3 cytotox: inconclusive; HEK293 tox: inconclusive

Results for COC(=O)c1cccc(NC(=O)C2CCc3sc(C(=O)N4CCOCC4)cc3C2)c1 (configuration not stated) ?
GPT2 inhibitor: inactive; Luciferase inh: inactive; NPR1 antag: -21%; 3T3 cytotox: inconclusive; HEK293 tox: inconclusive

What do the screens show for `CC(C)N1CCN(C(=O)c2cc3n(n2)CC(c2ccc(Br)cc2)OC3)CC1` (configuration not stated)?
GPT2 inhibitor: inactive; Luciferase inh: inactive; NPR1 antag: inconclusive; 3T3 cytotox: inconclusive; HEK293 tox: inconclusive; Npr1 antag conf: inconclusive; NPR2 antag: inconclusive; FLuc inh counter: 0%; GloSensor cGMP: inconclusive

How did Fc1ccc(CN2CCC3(CC(c4cccc(C(F)(F)F)c4)=NO3)C2)cc1 (configuration not stated) do in these assays?
GPT2 inhibitor: -19%; 3T3 cytotox: inconclusive; HEK293 tox: inconclusive

Assay outcomes (PubChem)
